Potency and affinity values are given separately. Results filed as inconclusive are left out. Calls of active or inactive are those of the source.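 The calls were made as follows: active = in every test run, a fitted half-maximal concentration for signal decrease at or below twice the highest tested concentration; inconclusive = runs disagree, flat 30 to 70% decrease, or poor fit; inactive = the rest.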

This experiment in a line: miR-122 activators in hepatoma reporter cells, dose response, cell-based, Huh7 psiCHECK-miR122, Renilla luciferase, cherry-picked (AID 651956).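 Also: Renilla luciferase from a miR-122 sensor reporter so lower signal means miR-122 activation; 0% = median neutral control wells and -100% = median positive control wells.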 The note with it: 48 h; series mostly up to 35 µM; activity change, negative = signal decrease: at the top concentration.
`CCOc1ccc(CCNC(=O)C2CCN(S(=O)(=O)N3CCC(C)CC3)CC2)cc1OCC`: the “activity change, negative = signal decrease” value was 9.19% (inactive).

With `CN1CCN(C(=O)C[C@H]2CC[C@@H]3[C@H](COc4ccc(NC(=O)c5cccs5)cc4C(=O)N3C)O2)CC1`, the “activity change, negative = signal decrease” value was -16.5% (inactive).

Consider `O=C(C1CC1)N1C[C@H]2[C@@H](c3ccccc31)[C@H](CO)N2C(=O)c1ccccc1F`, for which the “activity change, negative = signal decrease” value is -25.8% (inactive).

Take `Cc1cnc(NC(=O)c2cc3c(C)nn(-c4ccccc4)c3s2)s1`: the “activity change, negative = signal decrease” value is -11.8% (inactive).

On to `CCC(=O)N1[C@H](CO)[C@H](c2ccccc2)[C@@H]1CN(CC)C(=O)c1ccccc1`, for which the “activity change, negative = signal decrease” value was -26.6% (inactive).

As for `COCC(=O)N1[C@H](CO)[C@@H](c2ccccc2)[C@H]1CN(C)C(=O)c1ccncc1`, the “activity change, negative = signal decrease” value was -29.2% (inactive).

Take `CN1C(=O)c2cc(NC(=O)c3cccc(C(F)(F)F)c3)ccc2OC[C@@H]2O[C@@H](CC(=O)NCCN3CCCC3)CC[C@@H]21`: the “activity change, negative = signal decrease” value is -24.5% (inactive).

As for `COc1cccc(COc2cc3ccccc3nc2C)c1`, the “activity change, negative = signal decrease” value is -4.9% (inactive).

Consider `Cc1ccc(-c2nnn(CC(=O)N(CC(=O)NCC3CCCO3)c3ccccc3)n2)o1` (stereo unspecified), for which the “activity change, negative = signal decrease” value is -15.9% (inactive).

Consider `O=C(Nc1ccccc1)N1C[C@@H]2[C@H](c3ccccc31)[C@H](CO)N2Cc1cocn1`, for which the “activity change, negative = signal decrease” value was -18.3% (inactive).

Turning to `Cc1ccccc1-c1nc(CN2CCCC(C(=O)NCCCN3CCOCC3)C2)c(C)o1` (stereo unspecified), the “activity change, negative = signal decrease” value is -7.02% (inactive).

As for `CNC(=O)C[C@H]1CC[C@@H]2[C@H](COc3ccc(NC(=O)Nc4cccc(F)c4)cc3C(=O)N2C)O1`, the “activity change, negative = signal decrease” value is 14.6% (inactive).

Regarding `CN1C(=O)c2cc(NC(=O)c3cccc(F)c3)ccc2OC[C@@H]2O[C@@H](CC(=O)NC3CCC3)CC[C@@H]21`, the “activity change, negative = signal decrease” value was 53.3% (inactive).

Consider `COc1ccc(NC(=O)N(C)C[C@@H]2Oc3cc(C#CCC(C)C)ccc3S(=O)(=O)N([C@@H](C)CO)C[C@@H]2C)cc1`, for which the “activity change, negative = signal decrease” value was -12.5% (inactive).

In the case of `CCCNC(=O)C[C@@H]1CC[C@@H]2[C@@H](COc3ccc(NC(=O)c4ccc(C(F)(F)F)cc4)cc3C(=O)N2C)O1`, the “activity change, negative = signal decrease” value was -48.5% (inactive).

As to `CC(C)NC(=O)N1C[C@@H]2[C@H](c3ccccc31)[C@@H](CO)N2C(=O)c1cccnc1`, the “activity change, negative = signal decrease” value was -18.4% (inactive).

For the compound `C/C=C/c1ccc([C@@H]2[C@H](CO)N[C@H]2CN(CC)C(=O)CN2CCOCC2)cc1`, the “activity change, negative = signal decrease” value was -20.8% (inactive).

Turning to `COC(=O)c1c(N)nc(C)n1-c1ccc(OC)cc1`, the “activity change, negative = signal decrease” value was -18.8% (inactive).

Take `C/C=C/c1ccc([C@@H]2[C@H](CO)N(Cc3ccccn3)[C@H]2CNC(=O)CC)cc1`: the “activity change, negative = signal decrease” value is 60.6% (inactive).

As for `CCNC(=O)C[C@@H]1CC[C@@H]2[C@@H](COc3ccc(NC(=O)c4ccccc4)cc3C(=O)N2C)O1`, the “activity change, negative = signal decrease” value was 57.6% (inactive).

On to `COCC(=O)Nc1ccc2c(c1)C(=O)N(C)[C@@H]1CC[C@H](CC(=O)N3CCc4ccccc4C3)O[C@H]1CO2`, for which the “activity change, negative = signal decrease” value is -21.2% (inactive).

As to `Cc1onc(-c2ccccc2)c1C(=O)NCc1ccccn1`, the “activity change, negative = signal decrease” value is -31.6% (inactive).

On to `COc1cccc(NC(=O)N2[C@H](CO)[C@@H](c3ccccc3)[C@H]2CNCC(C)C)c1`, for which the “activity change, negative = signal decrease” value is -34.4% (inactive).

With `COCC(=O)Nc1ccc2c(c1)C(=O)N(C)[C@@H]1CC[C@@H](CC(=O)NCCCN(C)C)O[C@@H]1CO2`, the “activity change, negative = signal decrease” value is -13.9% (inactive).

`CC(C)C(=O)Nc1ccc2c(c1)C(=O)N(C)[C@@H]1CC[C@@H](CC(=O)NCCc3ccccc3)O[C@H]1CO2`: the “activity change, negative = signal decrease” value is 2.42% (inactive).

For the compound `C/C=C/c1ccc([C@H]2[C@H](CO)N[C@H]2CN(C)S(=O)(=O)c2ccccc2)cc1`, the “activity change, negative = signal decrease” value is -26.8% (inactive).

On to `CCCNC(=O)N1C[C@@H]2[C@H](c3ccccc31)[C@@H](CO)N2Cc1cc(F)ccc1F`, for which the “activity change, negative = signal decrease” value is -0.833% (inactive).

With `CN(C)CCCNC(=O)C[C@H]1CC[C@H]2[C@H](COc3ccc(NS(C)(=O)=O)cc3C(=O)N2C)O1`, the “activity change, negative = signal decrease” value was -3.73% (inactive).

For `CCCNC(=O)C[C@@H]1CC[C@H]2[C@@H](COc3ccc(NC(=O)c4ccc(C(F)(F)F)cc4)cc3C(=O)N2C)O1`, the “activity change, negative = signal decrease” value was -37% (inactive).

For `COCC(=O)Nc1ccc2c(c1)C(=O)N(C)[C@@H]1CC[C@H](CC(=O)NCCCN(C)C)O[C@H]1CO2`, the “activity change, negative = signal decrease” value is -2.91% (inactive).

Take `C=CCNC(=S)NNC(=O)c1cccn(Cc2ccc(Cl)c(Cl)c2)c1=O`: the “activity change, negative = signal decrease” value was -25.4% (inactive).

For `COc1ccc(CNC(=O)C[C@H]2CC[C@H]3[C@H](COc4ccc(NC(=O)C(C)C)cc4C(=O)N3C)O2)cc1`, the “activity change, negative = signal decrease” value is 55.2% (inactive).

As to `CC(=O)Nc1ccc2c(c1)C(=O)N(C)[C@H]1CC[C@H](CC(=O)Nc3ccccc3Cl)O[C@@H]1CO2`, the “activity change, negative = signal decrease” value was 152% (inactive).

In the case of `COc1ccc(OC)c(Nc2cc(C)nc3ccc(C)cc23)c1`, the “activity change, negative = signal decrease” value is -95.2% (inactive).

Turning to `O=C(Oc1c(CN2CCOCC2)cc(Cl)c2cccnc12)c1ccc(F)cc1`, the “activity change, negative = signal decrease” value is 18.7% (inactive).

Take `CCS(=O)(=O)Nc1ccc2c(c1)C(=O)N(C)[C@H]1CC[C@H](CC(=O)NCCCN3CCOCC3)O[C@H]1CO2`: the “activity change, negative = signal decrease” value is 1.82% (inactive).

Source of the values: PubChem BioAssay AID651956 (Broad Institute, 2012).
